# An excerpt weighted towards active compounds, which were near 2.3% of everything screened.
# FBPA coupling cs = qHTS Assay for Inhibitors of Fructose-1,6-bisphosphate Aldolase from Giardia Lamblia: Coupling assay counterscreen; coupling enzyme system counterscreen, AmpLite Red fluorescence; activity change, negative = inhibition, % at 58.2 µM, hits read low; actives 0.67% (n = 290,000); in the data active = activity change below about -30%
#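 Activity here indicates interference with the coupling reaction, not aldolase inhibition. Compounds at 57.5 uM final met coupling enzymes for 10 min at RT; substrate and AmpLite Red detection followed, with a 525/598 nm fluorescence read after 20 min.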
# Tau fibril ThT = qHTS for Inhibitors of Tau Fibril Formation, Thioflavin T Binding; recombinant tau K18 P301L, heparin-induced fibrillization, ThT fluorescence; Microtubule-associated protein tau (Homo sapiens), P10636; AID 1460, 2008; Potency, µM (doses to about 57.4 µM), most hits filed as inhibitors; actives 2.1% (n = 270,000); also: nearly all actives have a fitted effect of over 55% in size
#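 K18 P301L tau (15 uM + 0.24 uM Alexa 594-tagged), heparin 20 uM, NaOAc pH 7, 6 h 37 C; ThT 30 uM, 1 h RT, ex 450/em 510 nm.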
# Tau fluor cs = Counterscreen qHTS for Inhibitors of Tau Fibril Formation, Fluorescence Polarization. tau K18 P301L Alexa594 fluorescence, heparin fibrillization. Potency, µM (top dose mostly 57.7 µM). AID 1463, 2008. actives 0.93% (n = 280,000); also: nearly all actives have a fitted effect of over 55% in size
#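 Human tau K18 P301L (15 uM unlabeled, 0.24 uM Alexa 594-labeled) in 100 mM sodium acetate pH 7 with 20 uM heparin, 6 hr at 37 C. ThT 30 uM added, 1 hr ambient; Alexa 594 FP and total fluorescence read at 555/632 nm.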
# USP1 inh = Inhibitors of USP1/UAF1: Primary Screen; recombinant USP1/UAF1, Ub-Rhodamine cleavage fluorescence; Potency, µM (doses to about 57.1 µM), usual class: inhibitors; actives 0.23% (n = 390,000); AID 743255, 2014; also: nearly all actives have a fitted effect of over 60% in size
# Target sequence (O94782 whole entry, looked up): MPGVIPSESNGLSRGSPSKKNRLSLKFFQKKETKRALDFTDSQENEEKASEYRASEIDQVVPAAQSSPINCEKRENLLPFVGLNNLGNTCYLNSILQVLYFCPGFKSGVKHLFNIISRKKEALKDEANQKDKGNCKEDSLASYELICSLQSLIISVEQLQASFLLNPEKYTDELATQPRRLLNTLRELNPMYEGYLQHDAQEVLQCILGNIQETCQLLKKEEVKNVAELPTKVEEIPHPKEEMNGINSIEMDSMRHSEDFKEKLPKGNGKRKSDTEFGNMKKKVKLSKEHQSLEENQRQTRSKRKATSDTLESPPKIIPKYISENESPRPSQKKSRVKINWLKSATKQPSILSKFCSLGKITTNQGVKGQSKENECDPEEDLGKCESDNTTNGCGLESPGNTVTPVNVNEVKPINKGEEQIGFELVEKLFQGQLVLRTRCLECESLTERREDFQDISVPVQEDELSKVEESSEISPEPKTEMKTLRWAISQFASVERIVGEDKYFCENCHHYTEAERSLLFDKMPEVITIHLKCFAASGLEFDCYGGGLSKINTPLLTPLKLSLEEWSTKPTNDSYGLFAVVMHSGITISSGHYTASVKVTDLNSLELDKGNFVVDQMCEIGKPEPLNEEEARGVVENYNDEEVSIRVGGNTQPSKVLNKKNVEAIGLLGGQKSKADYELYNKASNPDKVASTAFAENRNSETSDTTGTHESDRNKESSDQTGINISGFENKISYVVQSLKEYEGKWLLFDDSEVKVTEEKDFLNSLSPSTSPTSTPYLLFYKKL
#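 In this screen, compounds sit with the deubiquitinase complex (1nM) for 15 min at room temperature before Ub-Rho is added at 150nM final. Fluorescence rise is then followed for 6 reads every 60 seconds.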
# Tau FP inhib = qHTS for Inhibitors of Tau Fibril Formation, Fluorescence Polarization; Microtubule-associated protein tau (Homo sapiens), P10636; actives 0.39% (n = 280,000); K18 P301L tau heparin fibrillization, Alexa594 FP, 6 h; Potency, µM (highest dose often 57.7 µM), actives largely listed as inhibitors; AID 1468, 2008; also: nearly all actives have a fitted effect of over 55% in size
#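 Heparin (20 uM) drove fibril formation of recombinant tau K18 P301L, 15 uM unlabeled with 0.24 uM Alexa 594 label, for 6 hr at 37 C in 100 mM sodium acetate pH 7. Fluorescence polarization (555/632 nm) read 1 hr after 30 uM ThT.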
# Hits are given with their value; n = inactive; u = inconclusive; x = not tested or not shown; [ ] = another dose, or the depositor's remark. Unless noted, calls follow the shape of the dose curve; as a rule, active = well fitted curve in the direction sought with a large enough effect; inconclusive = small, poorly fitted or top-dose-only effect, or another doubt; inactive = no such curve, though single readings can be large; an effect the other way counts as inactive or inconclusive.
SMILES,FBPA coupling cs,Tau fibril ThT,Tau fluor cs,USP1 inh,Tau FP inhib
CCc1cccc(C)c1N1C(=O)CC(C)(C)CC1=O,n,x,n,n,n
C/C(=C1/C(=O)N(c2ccc([N+](=O)[O-])cc2)N=C1c1ccccc1)N(C)C,n,u,u,x,n
CCOc1ccccc1CNC(=O)c1oc2c(c1C)-c1nn(Cc3cccc(Cl)c3)cc1CC2,x,u,u,n,u
COc1cc(/C=N/O)cc(Cl)c1OC,n,n,n,n,n
O=C(N/N=C/c1c[nH]c2ccccc12)c1cc(-c2cccc3ccccc23)n[nH]1,n,u,10µM[quencher],n,n
CNc1ccccc(-c2ccc3cc4c(cc3n2)OCO4)c1=O,n,5µM,u,n,n
CS(=O)(=O)N1CCc2cc(C(=O)Nc3ccc(Cl)c(C(F)(F)F)c3)ccc21,x,n,u,n,20µM
CNCc1ccccc1Sc1cc(O)ccc1O,n,17.8µM,17.8µM[quencher],n,31.6µM
CCOc1ccc(S(=O)(=O)NCc2ccccn2)c(C)c1C,n,x,x,u,x
Nc1c(C(=O)Nc2nccs2)sc2nc(-c3cccs3)cc(C(F)(F)F)c12,n,n,n,n,n
CC1(C)CCC(=O)c2ccccc21,x,x,x,n,x
CCn1c(C)nc2cc(C(=O)N/N=C/c3ccc(O)c(O)c3O)ccc21,-53.0,3.16µM,u,n,7.94µM
COc1ccc2ccccc2c1/C=N/N1C(=O)CSC1=S,n,11.2µM,n,n,n
Cc1cc(Nc2cccc(Cl)c2)nc2ccc(NC(=O)COc3ccc(Cl)cc3)cc12,x,u,7.9µM[quencher],n,n
CN(C)c1ccc(/C=N/NC(=O)c2cc(-c3ccc4c(c3)OCO4)n[nH]2)cc1,n,2.5µM,u,n,n
CC(=O)c1ccc(NC(=O)Cn2cc(S(=O)(=O)Cc3cccc(Cl)c3)c3ccccc32)cc1,x,n,u,n,u
Cc1c(N=NC2=C(O)CCCC2=O)c(=O)n(-c2ccccc2)n1C,n,14µM,n,n,u
CCOC(=O)c1c(-c2ccco2)csc1N,-31.0,n,n,n,n
COc1cccc(-c2ccc3c(N)c(C(=O)c4ccc(Br)cc4)sc3n2)c1,x,4.5µM,2.5µM[quencher],n,u
Cc1ccc(C)c(N2CCN(C(=O)c3cnn(C(C)(C)C)c3C3CCN(C(=O)OC(C)(C)C)CC3)CC2)c1,x,u,n,u,n
CC(C)c1ccc(NC(=O)C(NS(=O)(=O)c2ccc3c(c2)CCC(=O)N3)c2ccccc2)cc1 (stereo not drawn),x,n,u,u,n
CCCC[n+]1ccn(C2=C([O-])c3ccccc3C(=O)/C2=N\S(=O)(=O)c2ccc(Br)cc2)c1,-59,u,n,u,n
CCCCOC(=O)c1ccc(NC2=NS(=O)(=O)c3ccccc32)cc1,x,n,n,n,u
Cc1ccccc1NS(=O)(=O)c1ccc2[nH]cc(C(=O)NC(C)c3ccccc3)c(=O)c2c1 (stereo not drawn),x,n,u,n,25µM
COc1ccc(-c2ccc3c(N)c(C(=O)NC(C)C)sc3n2)cc1OC,n,10µM,18µM[quencher],u,u
SMILES,FBPA coupling cs,Tau fibril ThT,Tau fluor cs,USP1 inh,Tau FP inhib
O=C(COC(=O)c1cc([N+](=O)[O-])ccc1N1CCOCC1)c1ccc(F)cc1,x,x,x,n,x
COc1cc(OC)c(NC(=O)NCc2cccn2Cc2ccccc2)cc1Cl,x,n,14.1µM[quencher],n,n
COCCCNC(=O)c1ccc(-n2c(-c3ccccc3)cc3c2CCC(C)C3)cc1 (stereo not drawn),x,n,n,n,13µM
COc1cc(OC)c(C2CC(=O)N3CN(C)CSC3=C2C#N)cc1OC (stereo not drawn),n,u,n,n,u
COc1ccc(NC(=S)N(CCc2c(C)[nH]c3ccccc23)Cc2ccco2)cc1,n,u,14.1µM[quencher],n,n
C=CCOC(=O)c1ccc(N2CCN(c3ccccc3)CC2)nc1,n,x,x,n,x
COc1ccccc1C(=O)Nc1nc(-c2ccc3c(c2)OCCO3)cs1,n,n,u,n,n
COc1ccc(-c2cc(-c3c(O)c(OC)c4occc4c3OC)[nH]n2)cc1,n,11.2µM,12.6µM[quencher],n,n
Cc1ccc(OCC(=O)Nc2ccccc2OCc2cc(=O)n3ccccc3n2)cc1C,x,n,n,u,n
CCOC(=O)c1c(C=O)c(C)n(Cc2ccc(Cl)cc2)c1C,n,u,n,n,n
CCN(CC)S(=O)(=O)c1ccc(C(=O)NCCSc2c(-c3ccc(F)cc3)[nH]c3ccccc23)cc1,x,n,4.5µM[quencher],n,n
COc1ccc2c(c1)Cc1sc(NC(=O)c3cccnc3)nc1-2,n,7.9µM,u,n,u
Cc1ccc(-n2c(=O)c3c(C)c(C)sc3n(Cc3ccc(F)cc3Cl)c2=O)cc1C,x,n,n,n,n
COc1ccc(-c2ccc(OC)c(C3C4C=CCCC4(C)C(=O)N3Cc3ccccc3)c2)cc1OC (stereo not drawn),n,x,x,x,x
COc1ccc2nc(N3C(=O)/C(=C/c4ccccc4)NC3=S)sc2c1,n,4µM,u,n,n
Cc1nc2ccccc2c(=O)n1/N=C/c1ccc2ccccc2c1O,-32,u,u,n,n
O=C1[C@H]2[C@H]3[C@H](O)[C@H](O)C/C(=N/OC[C@@H](O)COCc4ccco4)[C@@H]3CC[C@@H]2C(=O)N1C[C@@H]1CCCO1,n,n[11.5 µM],n[11.6 µM],x,n[11.6 µM]
Nc1ccc(-c2nc3c(Cl)cc(N)cc3[nH]2)cc1,n,20µM,u,n,u
CC(C)=CCn1cnc2c1C(NOCc1ccccc1)=NCN2,n,n,n,x,n
CCN1C(=O)[C@H]2[C@H]3[C@H](O)[C@H](O)C/C(=N/OC/C=C(\C)CCC=C(C)C)[C@@H]3CC[C@@H]2C1=O,n,n[11.5 µM],n[11.6 µM],x,n[11.6 µM]
CCNc1ccc(Br)cc(C(=O)/C=C/c2ccc(Cl)cc2Cl)c1=O,n,16µM,n,u,n
O=C1C(NS(=O)(=O)c2ccc(Cl)cc2)=C(N2CCCCC2)C(=O)c2ccccc21,-34,16µM,u,u,u
Cc1ccc(S(=O)(=O)/N=C2\C=C(Nc3cccc(C(=O)O)c3)C(=O)c3ccccc32)cc1,-46.6,x,x,14.1µM,x
CCOc1ccc(C2C(C#N)=C(N)SC(N)=C2C#N)c(OCC)c1,-37,u,u,n,u
COc1ccc(C=Nc2cccnc2N)cc1,n,x,x,n,x
O=C1/C(=C\c2cccnc2)Sc2ccccc21,n,u,n,n,n
CCNc1nc(N)c(C(=O)c2ccc(Cl)s2)s1,n,13µM,u,n,n
CC(Sc1nnc(Cc2ccccc2)o1)C(=O)NC1(C#N)CCCCC1 (stereo not drawn),x,x,x,n,x
OCCN1CCN(C(=S)c2ccc(Cl)c(Cl)c2)CC1,-32,7.9µM,n,n,u

# Compound activity from PubChem BioAssay.
